Assay results as given in PubChem BioAssay AID1159580 (chemical genetic matrix, 2015).
Among all 5,500 compounds or so, about 2,000 (36%) were called active. About 18% were inconclusive and are not listed. No stated cut-off is given here; in the data, active means normalized growth mostly below about 0.91 (no sharp cut-off); inconclusive means no clear call, values can overlap the other calls; inactive means mostly above about 0.92. The list shows a part of the results.

Assay: chemical genetic growth profiling, strain panel (AID 1159580);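 further: tested at 20 µM; growth read once vehicle control cultures reached saturation at 30 °C; 1 = growth at the plate median or of vehicle wells; lower values mean less growth of the strain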
Conditions: growth OD

Measured: normalized growth

COC(=O)[C@H]1[C@H]2C[C@H]3c4[nH]c5cc(OC)ccc5c4CCN3C[C@H]2C[C@@H](OC(=O)c2cc(OC)c(OC)c(OC)c2)[C@@H]1OC
inactive: S. cerevisiae deletion strains, locus YKL009W, strain mrt4, hits give low values 0.991 | S. cerevisiae deletion strains, locus YKL068W, hits give low values 0.995 | S. cerevisiae deletion strains, locus YKL085W, strain MDH1 (second series), hits give low values 1 | S. cerevisiae deletion strains, locus YKL085W, strain MDH1, hits give low values 1 | S. cerevisiae deletion strains, locus YKL160W, strain elf1, hits give low values 0.995 | S. cerevisiae deletion strains, locus YKR001C, strain vps1, hits give low values 1.01 | S. cerevisiae deletion strains, locus YKR026C, strain gcn3, hits give low values 0.994 | S. cerevisiae deletion strains, locus YKR091W, strain srl3, hits give low values 1.02 | S. cerevisiae deletion strains, locus YLL001W, strain dnm1, hits give low values 1.03 | S. cerevisiae deletion strains, locus YLL026W, hits give low values 1.02 | S. cerevisiae deletion strains, locus YLL041C, strain sdh2, hits give low values 1.01 | S. cerevisiae deletion strains, locus YLR027C, strain aat2, hits give low values 1.01 | S. cerevisiae deletion strains, locus YLR039C, strain RIC1, hits give low values 0.971 | S. cerevisiae deletion strains, locus YLR058C, strain SHM2, hits give low values 0.992 | S. cerevisiae deletion strains, locus YLR102C, strain apc9, hits give low values 0.981 | S. cerevisiae deletion strains, locus YLR113W, strain HOG1, hits give low values 0.988 | S. cerevisiae deletion strains, locus YLR221C, strain rsa3, hits give low values 1 | S. cerevisiae deletion strains, locus YLR258W, strain gsy2, hits give low values 1.01 | S. cerevisiae deletion strains, locus YLR262C, strain YPT6 (second series), hits give low values 1 | S. cerevisiae deletion strains, locus YLR262C, strain YPT6, hits give low values 1 | S. cerevisiae deletion strains, locus YLR268W, strain sec22, hits give low values 0.987 | S. cerevisiae deletion strains, locus YLR320W, strain mms22, hits give low values 1.01 | S. cerevisiae deletion strains, locus YLR330W, strain CHS5, hits give low values 0.992 | S. cerevisiae deletion strains, locus YLR342W, strain FKS1 (second series), hits give low values 1.04 | S. cerevisiae deletion strains, locus YLR342W, strain FKS1, hits give low values 1.01 | S. cerevisiae deletion strains, locus YLR357W, strain rsc2, hits give low values 1 | S. cerevisiae deletion strains, locus YLR370C, strain arc18, hits give low values 1.01 | S. cerevisiae deletion strains, locus YLR371W, strain rom2, hits give low values 1 | S. cerevisiae deletion strains, locus YLR384C, strain iki3, hits give low values 0.998 | S. cerevisiae deletion strains, locus YLR418C, strain cdc73, hits give low values 0.998 | S. cerevisiae deletion strains, locus YML016C, strain PPZ1, hits give low values 0.998 | S. cerevisiae deletion strains, locus YML032C, strain rad52, hits give low values 0.991 | S. cerevisiae deletion strains, locus YML120C, strain ndi1, hits give low values 1.01 | S. cerevisiae deletion strains, locus YML124C, strain tub3, hits give low values 1.01 | S. cerevisiae deletion strains, locus YMR058W, strain fet3, hits give low values 1.01 | S. cerevisiae deletion strains, locus YMR078C, strain ctf18, hits give low values 1 | S. cerevisiae deletion strains, locus YMR125W, strain sto1, hits give low values 1.02 | S. cerevisiae deletion strains, locus YMR129W, hits give low values 0.999 | S. cerevisiae deletion strains, locus YMR205C, strain PFK2, hits give low values 1.02 | S. cerevisiae deletion strains, locus YMR223W, strain ubp8, hits give low values 1.02 | S. cerevisiae deletion strains, locus YMR231W, strain pep5, hits give low values 1.01 | S. cerevisiae deletion strains, locus YMR263W, strain SAP30, hits give low values 0.98 | S. cerevisiae deletion strains, locus YMR307W, strain GAS1, hits give low values 1.16 | S. cerevisiae deletion strains, locus YNL067W, strain RPL9B, hits give low values 0.961 | S. cerevisiae deletion strains, locus YNL071W, strain lat1, hits give low values 1.02 | S. cerevisiae deletion strains, locus YNL128W, strain TEP1, hits give low values 0.954 | S. cerevisiae deletion strains, locus YNL153C, strain GIM3, hits give low values 0.99 | S. cerevisiae deletion strains, locus YNL183C, strain NPR1, hits give low values 0.909 | S. cerevisiae deletion strains, locus YNL209W, strain ssb2, hits give low values 1.01 | S. cerevisiae deletion strains, locus YNL233W, strain BNI4, hits give low values 0.981 | S. cerevisiae deletion strains, locus YNL248C, strain rpa49, hits give low values 1 | S. cerevisiae deletion strains, locus YNL250W, strain rad50, hits give low values 0.985 | S. cerevisiae deletion strains, locus YNL271C, strain bni1, hits give low values 1.02 | S. cerevisiae deletion strains, locus YNL298W, strain CLA4, hits give low values 0.996 | S. cerevisiae deletion strains, locus YNL307C, strain MCK1, hits give low values 0.987 | S. cerevisiae deletion strains, locus YNL322C, strain KRE1 (second series), hits give low values 1.01 | S. cerevisiae deletion strains, locus YNL322C, strain KRE1, hits give low values 1 | S. cerevisiae deletion strains, locus YNR049C, strain mso1, hits give low values 1.02 | S. cerevisiae deletion strains, locus YNR052C, strain pop2, hits give low values 0.995 | S. cerevisiae deletion strains, locus YOL012C, strain htz1 2.11 | S. cerevisiae deletion strains, locus YOL147C, strain pex11, hits give low values 0.984 | S. cerevisiae deletion strains, locus YOR001W, strain rrp6, hits give low values 1.01 | S. cerevisiae deletion strains, locus YOR061W, strain CKA2, hits give low values 0.998 | S. cerevisiae deletion strains, locus YOR069W, strain VPS5, hits give low values 1 | S. cerevisiae deletion strains, locus YOR070C, strain gyp1, hits give low values 1.02 | S. cerevisiae deletion strains, locus YOR080W, strain dia2, hits give low values 1.01 | S. cerevisiae deletion strains, locus YOR083W, strain WHI5, hits give low values 0.987 | S. cerevisiae deletion strains, locus YOR106W, strain vam3, hits give low values 1 | S. cerevisiae deletion strains, locus YOR136W, strain idh2, hits give low values 0.997 | S. cerevisiae deletion strains, locus YOR144C, strain elg1, hits give low values 1.01 | S. cerevisiae deletion strains, locus YOR184W, strain ser1, hits give low values 1.01 | S. cerevisiae deletion strains, locus YOR231W, strain MKK1, hits give low values 0.948 | S. cerevisiae deletion strains, locus YOR265W, strain rbl2, hits give low values 1.02 | S. cerevisiae deletion strains, locus YOR270C, strain vph1, hits give low values 1.08 | S. cerevisiae deletion strains, locus YOR290C, strain snf2, hits give low values 0.971 | S. cerevisiae deletion strains, locus YOR316C, strain cot1, hits give low values 0.989 | S. cerevisiae deletion strains, locus YPL051W, strain arl3, hits give low values 0.977 | S. cerevisiae deletion strains, locus YPL055C, strain LGE1, hits give low values 0.978 | S. cerevisiae deletion strains, locus YPL078C, strain atp4, hits give low values 1 | S. cerevisiae deletion strains, locus YPL106C, strain sse1, hits give low values 0.999 | S. cerevisiae deletion strains, locus YPL240C, strain hsp82, hits give low values 1.03 | S. cerevisiae deletion strains, locus YPL256C, strain CLN2, hits give low values 0.977 | S. cerevisiae deletion strains, locus YPR119W, strain clb2, hits give low values 0.994 | S. cerevisiae deletion strains, locus YPR141C, strain kar3, hits give low values 1.01 | S. cerevisiae deletion strains, locus YPR163C, strain tif3, hits give low values 0.989 | S. cerevisiae deletion strains, locus YPR167C, strain met16, hits give low values 0.998 | S. cerevisiae deletion strains, strain wtn01, hits give low values 0.992 | S. cerevisiae strains, strain wild type, hits give low values 1
